Most compounds without a hit are left out; they make up all but 7.5% or so of the library.
Rab9 prom act: qHTS Assay for Rab9 Promoter Activators; AID 485297, 2010; Potency, µM (doses to about 9.22 µM), inactives show top-dose activation, negative = inhibition, hits mostly activators; Huh7 Rab9 promoter-luciferase reporter, luminescence, 24 h; actives 2.8% (n = 320,000); note: % of control where 0% means no effect; nearly all actives have a fitted effect of over 60% in size
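Luciferase signal after 10 min detection reagent at ambient indicates Rab9 promoter upregulation; stably transfected Huh7 cells were treated 24 h with compound in DMSO at 37 °C, 5% CO2.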
FLuc modulator: qHTS profiling assay for firefly luciferase inhibitor/activator using purifed enzyme and Km concentrations of substrates (counterscreen for miR-21 project). purified FLuc, Km substrates, luminescence inhibition. Potency, µM (top dose mostly 57.5 µM), without a hit: top-dose activity change, negative = inhibition, hits mostly inhibitors. actives 6.9% (n = 360,000). AID 588342, 2011;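 note: plate controls were vehicle for no effect and reference inhibitor for full effect; nearly all actives have a fitted effect of over 55% in size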
Target sequence (P08659 whole entry, looked up): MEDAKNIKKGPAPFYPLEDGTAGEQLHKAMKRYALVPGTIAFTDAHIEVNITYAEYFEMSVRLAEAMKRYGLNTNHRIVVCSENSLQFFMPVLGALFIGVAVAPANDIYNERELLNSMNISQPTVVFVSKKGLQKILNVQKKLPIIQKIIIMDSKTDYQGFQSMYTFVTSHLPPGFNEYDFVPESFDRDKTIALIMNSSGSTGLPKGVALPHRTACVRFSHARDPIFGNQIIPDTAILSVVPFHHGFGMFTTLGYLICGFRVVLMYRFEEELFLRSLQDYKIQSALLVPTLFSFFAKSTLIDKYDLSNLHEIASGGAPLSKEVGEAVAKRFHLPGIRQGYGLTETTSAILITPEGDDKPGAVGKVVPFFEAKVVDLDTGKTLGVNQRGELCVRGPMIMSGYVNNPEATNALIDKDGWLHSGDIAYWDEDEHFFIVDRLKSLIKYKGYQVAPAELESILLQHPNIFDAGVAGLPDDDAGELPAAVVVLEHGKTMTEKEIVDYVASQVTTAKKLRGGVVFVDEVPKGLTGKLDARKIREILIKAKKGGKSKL
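Biochemical qHTS of compounds, final roughly 60 µM downward over six points, against 10 nM purified firefly luciferase using Km concentrations of substrates (10 uM D-luciferin, 10 uM ATP) in Tris acetate pH 7.5 buffer; luminescence output.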
ELG1 genotoxic: qHTS screen for small molecules that induce genotoxicity in human embryonic kidney (HEK293T) cells expressing luciferase-tagged ELG1. HEK293T ELG1-luciferase reporter, luminescence, 16 h. Potency, µM (doses to about 46 µM), for inactives: at the highest dose activity change, positive = activation, most hits filed as activators. actives 1.3% (n = 330,000). AID 504466, 2011; note: % of control where 0% means no effect; nearly all actives have a fitted effect of over 60% in size
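Quantitative HTS format in 1536-well plates. HEK293T ELG1-luciferase reporter cells receive test compound and are incubated 16 hr at 37 °C, 5% CO2; ONE-Glo added, 30 min room temperature, then luminescence read.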
SMN2 splice enh: qHTS Assay for Enhancers of SMN2 Splice Variant Expression | HEK293 SMN2-luciferase splicing reporter, luminescence, 30-36 h | Potency, µM (doses to about 46.1 µM), for inactives: at the highest dose activity change, positive = activation, most hits filed as activators | actives 2.8% (n = 210,000) | AID 1458, 2008; note: % of control where 0% means no effect; nearly all actives have a fitted effect of over 55% in size
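qHTS luciferase splicing reporter: luminescence rises when SMN2 exon 7 is included in transfected HEK293 cells. Compound exposure lasted 30-36 h at 37C, with 4.5 mM final sodium butyrate as control, followed by a ONE-Glo read.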
KinaseGlo FLuc: Counterscreen for Luciferase (Kinase-Glo TM) Inhibition; Potency, µM (doses to about 38.3 µM), for inactives: top-dose activity change, negative = inhibition, usual class: inhibitors; Kinase-Glo luciferase, ATP luminescence, 8 min; actives 0.28% (n = 200,000); note: % is set by controls: 0 for no effect and ±100 for the full control effect; nearly all actives have a fitted effect of over 60% in size
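Light output from Kinase-Glo luciferase with luciferin and 10 uM ATP in 50 mM imidazole pH 7.2, KCl, MgCl2, Tween 20, BSA; compound pin-delivered, 8-min ambient incubation, then luminescence read.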
NPC1 promoter act: qHTS Assay for NPC1 Promoter Activators | Potency, µM (titrated, usually from 9.22 µM), for the others: at the top dose activation, most hits filed as activators | actives 2.4% (n = 320,000) | Huh7 NPC1 promoter luciferase reporter, 24 h; note: % of control where 0% means no effect; nearly all actives have a fitted effect of over 60% in size
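Luciferase expression driven by the NPC1 promoter was measured in stably transfected Huh7 cells after a 24 h compound incubation, using a luciferase reagent and a luminescence read.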
Active calls of the source: *; [ ] = another dose, or the depositor's remark. Calls come from the whole dose curve; as a rule, active = well fitted curve in the direction sought with a large enough effect; inconclusive = small, poorly fitted or top-dose-only effect, or another doubt; inactive = no such curve, though single readings can be large; an effect the other way counts as inactive or inconclusive. Potency is the fitted concentration of half-maximal effect.

For CC(C)CCNC(=O)c1ccc2nc(Cc3ccccc3)oc2c1 the results were FLuc modulator 7%.
CC(C)(C)c1cc(C(=O)N/N=C/c2ccc(-c3ccccc3[N+](=O)[O-])o2)n[nH]1 was read as Rab9 prom act 9%, FLuc modulator 21µM*, ELG1 genotoxic -3% and NPC1 promoter act 18%.
Screening CCC(C(=O)NCCc1ccccc1)n1nc(C)c2sc3ccccc3c2c1=O (stereo not given) returned FLuc modulator 19µM*.
For COc1ccc(OCC(=O)N/N=C2\CCCCc3ccccc32)cc1 the results were Rab9 prom act -3%, FLuc modulator -7%, ELG1 genotoxic -2%, SMN2 splice enh -7%, KinaseGlo FLuc 0% and NPC1 promoter act 0%.
Screening CCCCC(=O)Nc1nnc(S(=O)(=O)N(C)Cc2ccccc2)s1 returned FLuc modulator -3%.
Cc1ccc(-c2csc(NC(=O)c3ccccc3F)c2C(=O)O)cc1 was read as Rab9 prom act 4%[1.84 µM], FLuc modulator 21µM*, ELG1 genotoxic -4% and NPC1 promoter act inconclusive.
`CCOc1ccc(C2C(=O)N(C3CCCCCC3)CC(=O)N2CCC2=CCCCC2)cc1OC` (stereo not given) gave FLuc modulator -6%.
Screening CCCN(C(=O)Cn1nc(Cc2ccncc2)c2ccccc2c1=O)c1ccccc1C returned FLuc modulator 0% and SMN2 splice enh -4%.
CSc1nncn1/N=C/c1ccc([N+](=O)[O-])cc1 was read as Rab9 prom act -4%, FLuc modulator -3%, ELG1 genotoxic 0%, SMN2 splice enh 8%, KinaseGlo FLuc 1% and NPC1 promoter act -6%.
For Cc1nc(S/C(=C/c2ccc(-c3cccc(Cl)c3)o2)C(=O)O)n[nH]1 the results were Rab9 prom act 4%, FLuc modulator 5.4µM*, ELG1 genotoxic -4%, SMN2 splice enh -23%, KinaseGlo FLuc -4% and NPC1 promoter act 0%.
O=C(COc1ccc(Br)cc1)Nc1ccc(-c2nnc(-c3ccco3)o2)cc1 was read as Rab9 prom act 2.2µM*, FLuc modulator 1%, ELG1 genotoxic 13%, SMN2 splice enh 8.9µM*, KinaseGlo FLuc -1% and NPC1 promoter act 4µM*.
`COc1ccc(-c2cc(C(=O)N3CCN(C(c4ccccc4)c4ccccc4)CC3)no2)cc1OC` gave Rab9 prom act 3%, FLuc modulator 7%, ELG1 genotoxic -6%, SMN2 splice enh -4%, KinaseGlo FLuc -7% and NPC1 promoter act -8%.
`COc1ccc(OC)c(NC(=O)C2CCN(S(=O)(=O)c3ccc4c(c3)CCCC(=O)N4)CC2)c1` gave FLuc modulator -3%.
For Cc1ccc(-c2nnc(Nc3ccc(Br)cc3)c3ccccc23)cc1S(=O)(=O)N1CCOCC1 the results were FLuc modulator -4%.
Screening COC(=O)c1sccc1NC(=O)Nc1cccc(OC)c1 returned Rab9 prom act 2%, FLuc modulator 8.5µM*, ELG1 genotoxic 5% and NPC1 promoter act 0%.
COC(=O)c1cn(NC(=O)C2CCCCC2)c(=O)c2ccccc12 was read as Rab9 prom act 6.3µM*, FLuc modulator 3%, ELG1 genotoxic -6%, SMN2 splice enh -2%, KinaseGlo FLuc 7% and NPC1 promoter act 2%.
